In article PMC5540273 (PLoS ONE, 2017):

Experiments:
Details in all cases: concentration: 1 μM,replicates: in singlicate; n = 1
EPHA7 = system: EPHA7
EPHA8 = system: EPHA8
EPHB1 = system: EPHB1
EPHB2 = system: EPHB2
EPHB3 = system: EPHB3
EPHB4 = system: EPHB4
EPHB6 = system: EPHB6
ERBB2 = system: ERBB2
ERBB3 = system: ERBB3
ERBB4 = system: ERBB4
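Further: KINOMEscan kinase panel screen.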

| Structure (SMILES) | %Inh (EPHA7) [%] | %Inh (EPHA8) [%] | %Inh (EPHB1) [%] | %Inh (EPHB2) [%] | %Inh (EPHB3) [%] | %Inh (EPHB4) [%] | %Inh (EPHB6) [%] | %Inh (ERBB2) [%] | %Inh (ERBB3) [%] | %Inh (ERBB4) [%] |
| --- | --- | --- | --- | --- | --- | --- | --- | --- | --- | --- |
| Cn1cc(-c2cccc3c(N)c(C(N)=O)nnc23)cn1 | 6 | 13 | 4 | 12 | 11 | 5 | 16 | 14 | 27 | 0 |
| Cc1nnc(-c2ccc3occ(-c4ccc(S(C)=O)cc4)c3n2)o1 (centres unmarked) | 0 | 0 | 0 | 0 | 10 | 12 | 0 | 17 | 0 | 0 |
| Cc1cccc(-c2nc(Nc3ccncc3)c3sccc3n2)n1 [GW869641] | 6 | 2 | 15 | 6 | 16 | 0 | 30 | 29 | 29 | 13 |
| C[C@@H](Oc1cc(-n2cnc3cc(-c4cnn(C)c4)ccc32)sc1C(N)=O)c1ccccc1Cl [GSK580432] | 4 | 34 | 29 | 0 | 16 | 19 | 93.7 | 0 | 0 | 0 |
| CCN1CCN(CCCC(=O)Nc2n[nH]c3nc(-c4ccc(O)cc4)c(Br)cc23)CC1 [SB-731579] | 0 | 0 | 0 | 6 | 0 | 0 | 0 | 24 | 66 | 0 |
| COC(=O)c1cccc(NC(=O)NC2CCN(c3ccnc(Nc4cc(OC)c(OC)c(OC)c4)n3)C2)c1 (centres unmarked) [GSK1379767] | 4 | 7 | 10 | 0 | 8 | 20 | 86 | 51 | 31 | 0 |
| C[C@@H](Oc1cc(-n2cnc3ccc(-c4ccncc4)cc32)sc1C(N)=O)c1ccccc1Cl [GSK483724] | 14 | 23 | 26 | 0 | 9 | 10 | 0 | 14 | 0 | 41 |
| O=C(NCC1CC1)c1ccc(-c2cc(C(=O)NC3CC3)ccc2F)cc1 [GW810445] | 0 | 3 | 4 | 0 | 0 | 0 | 0 | 11 | 0 | 33 |
| CN(c1ccc2c(c1)nc(NCc1ccc(F)cc1)n2C)c1ccnc(Nc2ccc(CS(C)(=O)=O)cc2)n1.Cl [GW813244] | 0 | 49 | 9 | 23 | 5 | 0 | 78 | 17 | 0 | 19 |
| CC(C)S(=O)(=O)N1CCN(Cc2ccc3c(c2)nc(NC(=O)c2ccsc2)n3C[C@H](O)c2ccccc2)CC1 [GW635815] | 10 | 19 | 35 | 16 | 15 | 14 | 0 | 0 | 0 | 0 |
| Cc1ccc2c(-c3ccnc(Nc4ccc(C(F)(F)F)cc4)n3)cnn2n1 [GW819776] | 0 | 6 | 14 | 0 | 7 | 0 | 14 | 0 | 0 | 5 |
| Cl.Cl.NC[C@H](CC1CCCCC1)NC(=O)c1ccc(-c2ccnc3[nH]ccc23)s1 [GSK1581428] | 14 | 36 | 6 | 0 | 15 | 14 | 12 | 22 | 0 | 0 |
| CCCC(=O)Nc1n[nH]c2ncccc12 [SB-601436] | 0 | 0 | 0 | 0 | 12 | 16 | 0 | 0 | 0 | 0 |
| CS(=O)(=O)Nc1ccc(-c2ccnc3[nH]ccc23)cc1 [GSK993273] | 13 | 18 | 19 | 6 | 18 | 0 | 5 | 15 | 0 | 0 |
| O=C(Nc1ccccc1)c1cccc(Oc2ccc3nccn3n2)c1 | 0 | 1 | 13 | 8 | 0 | 3 | 64 | 0 | 39 | 0 |
| Cc1ccc(C(=O)Nc2ccc(Oc3ccc4nc(NC(=O)C5CC5)cn4c3)c(F)c2)c(=O)n1-c1ccccc1 | 74 | 99.8 | 83 | 94.8 | 11 | 75 | 99.1 | 30 | 43 | 3 |
| CN(c1ccccc1CNc1nc(Nc2ccc3c(c2)CC(=O)N3)ncc1C(F)(F)F)S(C)(=O)=O | 61 | 0 | 11 | 4 | 0 | 0 | 38 | 0 | 0 | 0 |
| Cn1ccc2ncnc(Oc3ccc(NC(=O)Nc4cc(C(C)(C)C)on4)c(Cl)c3)c21 | 90 | 98.9 | 65 | 78 | 40 | 35 | 64 | 81 | 5 | 0 |
| Cc1ccn2nc(-c3ccc(F)cc3)c(-c3ccncc3)c2c1.Cl [GW457859] | 0 | 0 | 0 | 0 | 2 | 3 | 8 | 64 | 24 | 32 |
| COc1cc(Nc2nccc(N3CCC(NC(=O)c4cccc(C#N)c4)C3)n2)cc(OC)c1OC (centres unmarked) [GSK1379751] | 0 | 0 | 4 | 0 | 8 | 19 | 86 | 41 | 16 | 31 |
| O=C(Nc1ccc(Oc2ccc3nc(NC(=O)C4CC4)cn3n2)c(F)c1)c1cccn(-c2ccccc2)c1=O | 0 | 79 | 39 | 60 | 6 | 35 | 77 | 15 | 30 | 1 |
| NC(=O)c1ccc(-c2cc3ncnc(SCC(=O)O)c3s2)cc1 | 0 | 0 | 0 | 0 | 26 | 1 | 62 | 33 | 0 | 10 |

| Structure (SMILES) | %Inh (EPHA7) [%] | %Inh (EPHA8) [%] | %Inh (EPHB1) [%] | %Inh (EPHB2) [%] | %Inh (EPHB3) [%] | %Inh (EPHB4) [%] | %Inh (EPHB6) [%] | %Inh (ERBB2) [%] | %Inh (ERBB3) [%] | %Inh (ERBB4) [%] |
| --- | --- | --- | --- | --- | --- | --- | --- | --- | --- | --- |
| CC(=O)c1c(-c2ccncc2)[nH]c(-c2ccncc2)c1C [GW493036] | 1 | 6 | 12 | 0 | 3 | 18 | 0 | 0 | 17 | 34 |
| CS(=O)c1ccc(-c2coc3ccc(-c4n[nH]c(=O)o4)cc23)cc1 (centres unmarked) | 0 | 0 | 0 | 12 | 0 | 0 | 25 | 0 | 13 | 5 |
| CC(C)c1nc(-c2cccc(NS(=O)(=O)c3ccccc3)c2)c(-c2ccnc(Nc3ccc4c(c3)CN(C)CC4)n2)s1 [GSK1649598] | 13 | 80 | 34 | 0 | 0 | 11 | 98.5 | 86 | 97.7 | 98.8 |
| CN1CCN(CCNc2nc3cc(Oc4ccc(NC(=O)Nc5cc(C(F)(F)F)ccc5F)cc4)ccc3[nH]2)CC1.Cl.Cl [GW768504] | 0 | 23 | 17 | 34 | 14 | 17 | 25 | 0 | 0 | 0 |
| Cc1cccc2c(-c3ccncc3)c(-c3ccc(F)cc3)nn12.Cl [GW461487] | 9 | 16 | 5 | 94.5 | 7 | 0 | 26 | 1 | 0 | 16 |
| O=C1NCCc2[nH]c(-c3ccncc3)cc21 | 0 | 0 | 0 | 12 | 44 | 17 | 8 | 0 | 21 | 0 |
| NC(=O)Nc1sc(-c2ccc(F)cc2)cc1C(N)=O [GW789449] | 0 | 0 | 24 | 0 | 14 | 20 | 64 | 15 | 54 | 3 |
| Cc1n[nH]c2cc(Nc3ccnc(Nc4cccc(CN5CCOCC5)c4)n3)ccc12 [GW682569] | 0 | 9 | 19 | 13 | 12 | 11 | 87 | 27 | 12 | 43 |
| CC(C(=O)NC1CCN(c2ccnc(Nc3ccc(F)cc3)n2)C1)c1ccc(Cl)cc1 (centres unmarked) [GSK1379713] | 5 | 14 | 10 | 0 | 0 | 0 | 0 | 25 | 0 | 0 |
| Cn1ccc2ncnc(Oc3ccc(NC(=O)Nc4cccc(C(F)(F)F)c4)c(F)c3)c21 | 93.8 | 98.8 | 80 | 90.6 | 74 | 81 | 97.6 | 10 | 24 | 2 |
| COC(=O)c1cccc(NC(=O)NC2CCN(c3ccnc(NCc4ccc(F)cc4)n3)CC2)c1 [GSK1379860] | 18 | 19 | 14 | 0 | 11 | 4 | 0 | 21 | 8 | 6 |
| Cl.Nc1n[nH]c2cc(-c3ccccn3)ccc12 [GSK2189892] | 0 | 0 | 4 | 0 | 4 | 0 | 18 | 9 | 0 | 0 |
| CCOC(=O)N1CCC(n2cnc(-c3ccc(F)cc3)c2-c2ccnc(N)n2)CC1 [SB-219952] | 1 | 0 | 0 | 7 | 11 | 4 | 30 | 5 | 21 | 21 |
| CCn1c(-c2nonc2N)nc2cncc(Br)c21 [SB-738004] | 0 | 0 | 0 | 12 | 0 | 13 | 29 | 60 | 43 | 11 |
| Cn1ccc2ncnc(Oc3ccc(NC(=O)Nc4ccnc(C(F)(F)F)c4)c(Cl)c3)c21 | 6 | 14 | 5 | 28 | 25 | 20 | 36 | 20 | 0 | 0 |
| C[C@@H](Oc1cc(-n2cnc3cc(-c4ccncc4)ccc32)sc1C(N)=O)c1ccccc1Cl [GSK479719] | 8 | 15 | 9 | 0 | 18 | 12 | 0 | 0 | 0 | 0 |
| C[C@@H]1CNc2c(sc3ccc4nc(-c5ccc(O)cc5)ccc4c23)C(=O)N1 | 0 | 0 | 5 | 12 | 0 | 0 | 9 | 26 | 0 | 6 |
| COc1cccc(OC)c1C(=O)Nc1cccc(-c2nn3ccccc3c2-c2ccnc(Nc3cccc(F)c3)n2)c1 [GSK361065] | 14 | 17 | 100 | 0 | 8 | 8 | 42 | 61 | 0 | 84 |
| Cn1ccc2ncnc(Oc3ccc(NC(=O)Nc4cccc(C(F)(F)F)c4)c(Cl)c3)c21 | 82 | 99.5 | 70 | 92.9 | 66 | 64 | 90 | 29 | 5 | 12 |
| O=C(NOCC1CC1)c1cc(Br)c(F)c(F)c1Nc1ccc(I)cc1Cl | 0 | 0 | 5 | 5 | 0 | 0 | 0 | 44 | 0 | 0 |
| COc1cc2ncn(-c3cc(OCC4CCCCC4)c(C(N)=O)s3)c2cc1OC [GSK204559] | 17 | 29 | 10 | 0 | 21 | 8 | 64 | 0 | 0 | 0 |
| CNC(=O)c1ccccc1Nc1nc(Nc2cccc(CS(C)(=O)=O)c2)ncc1C.O=CO [GSK1520489] | 96.6 | 96.2 | 99.9 | 88 | 9 | 91.6 | 92.8 | 92.1 | 3 | 98.2 |
